Experimental data from publication PMC5540273 (PLoS ONE, 2017).

Legend:
Settings in all cases: concentration: 1 μM, replicates: in singlicate; n = 1
MARK4 = system: MARK4
MAST1 = system: MAST1
MEK1 = system: T1, MEK1
T1 construct: gene MAP2K1

MEK2 = system: T2, MEK2
T2 construct: gene MAP2K2

MEK3 = system: T3, MEK3
T3 construct: gene MAP2K3

MEK4 = system: T4, MEK4
T4 construct: gene MAP2K4

MEK5 = system: T5, MEK5
T5 construct: gene MAP2K5

MEK6 = system: T6, MEK6
T6 construct: gene MAP2K6

MELK = system: MELK
MERTK = system: MERTK
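Further: KINOMEscan kinase panel screen.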

O=C1NC(=O)C(c2ccccc2)=C1Nc1cccc(O)c1 [SB-390534]
%Inh (MARK4): 0%
%Inh (MAST1): 33%
%Inh (MEK1): 16%
%Inh (MEK2): 14%
%Inh (MEK3): 10%
%Inh (MEK4): 12%
%Inh (MEK5): 29%
%Inh (MEK6): 0%
%Inh (MELK): 4%
%Inh (MERTK): 9%

COc1ccc(-c2cc3c(C)nc(N)nc3n([C@H]3CC[C@H](OCCO)CC3)c2=O)cn1
%Inh (MARK4): 0%
%Inh (MAST1): 0%
%Inh (MEK1): 0%
%Inh (MEK2): 0%
%Inh (MEK3): 5%
%Inh (MEK4): 0%
%Inh (MEK5): 0%
%Inh (MEK6): 16%
%Inh (MELK): 19%
%Inh (MERTK): 0%

CCn1c(-c2nonc2N)nc2ccccc21 [SB-693162/GW549034]
%Inh (MARK4): 0%
%Inh (MAST1): 5%
%Inh (MEK1): 30%
%Inh (MEK2): 25%
%Inh (MEK3): 47%
%Inh (MEK4): 48%
%Inh (MEK5): 18%
%Inh (MEK6): 0%
%Inh (MELK): 15%
%Inh (MERTK): 0%

Cc1ccc(Oc2ccc(Nc3ncnc4cc[nH]c34)cc2C)cn1
%Inh (MARK4): 19%
%Inh (MAST1): 49%
%Inh (MEK1): 37%
%Inh (MEK2): 25%
%Inh (MEK3): 0%
%Inh (MEK4): 0%
%Inh (MEK5): 99.7%
%Inh (MEK6): 9%
%Inh (MELK): 0%
%Inh (MERTK): 0%
